This is part of a sample that, as a whole, favours compounds with a hit. Of some 79,000 tested, about 15% had one in any assay. Calls of active or inactive are those of the source. No stated cut-off is given here; in the data, active means growth inhibition above about 70%; inactive means the rest.
Experiment: NCI Yeast Anticancer Drug Screen. Data for the mlh1 rad18 strain (AID 175)
Conditions: S. cerevisiae mlh1 rad18 strain growth inhibition; at 50.0 µM; stronger effect = higher value
How it was run: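 Vehicle-treated cultures served as the reference for growth inhibition in a yeast strain carrying DNA damage repair alterations exposed to each compound.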

SMILES | growth inhibition
CCCCCCCCCCCCCCCCCCNC(=O)NCc1ccncc1 | 9.3% (inactive)
COCC(=O)c1ccccc1-c1ccccc1 | 0.85% (inactive)
Cn1nc(-c2ccc(Cl)c(Cl)c2)[n+]([O-])c2c(=O)n(C)c(=O)nc1-2 | 91.3% (active)
CC(C)(C)OC(=O)NC(Cc1ccccc1)OCc1ccccc1 (stereo not drawn) | -19.7% (inactive)
O=C(/C=C/c1ccc([N+](=O)[O-])cc1)NN=C(c1ccccc1)c1ccccc1 | -0.15% (inactive)
CC(C)N(CSc1ccc([N+](=O)[O-])cc1)CSc1ccc([N+](=O)[O-])cc1 | -1% (inactive)
COC(=O)c1c2c(C)ccc(C)c2nc2c(C)ccc(C)c12 | -41% (inactive)
O=C(O)c1nc(Cl)c(Cl)[nH]c1=O | 3.6% (inactive)
NC(=O)c1ccc(C(F)(F)F)cc1O | 10% (inactive)
CN(C)/N=C\c1ccc(C(=O)O)cc1 | 22.9% (inactive)
CC(=O)NCC(=O)c1ccccc1 | 9.5% (inactive)
Cc1[nH]n(-c2ccccc2)c(=O)c1/C=N\C(N)=S | -25.1% (inactive)
CCOC(=O)c1ccc(N=c2sc3ccccc3nc2Nc2ccc(C(=O)OCC)cc2)cc1 | 10.9% (inactive)
COC(=O)C(N)Cc1ccc(O)c(O)c1 (stereo not drawn) | 48.5% (inactive)
O=C1CSC(=S)N1 | 20.9% (inactive)
CCN(CC)C(CC(=O)c1ccccc1)C(=O)c1ccccc1 (stereo not drawn) | 49.6% (inactive)
[N-]=[N+]=NC1CC(n2ccc(N)nc2=O)OC1CO (stereo not drawn) | 8.8% (inactive)
CN(C)CCNC(=O)c1cccc2c(Nc3ccc(S(N)(=O)=O)cc3)c3ccccc3nc12 | 11.1% (inactive)

From PubChem BioAssay (NCI)
